# In PubChem BioAssay (NCATS):
# Calls of active or inactive are those of the source. The call rests on the fitted dose curve; in most records, active means well fitted curve in the direction sought with a large enough effect; inconclusive means small, poorly fitted or top-dose-only effect, or another doubt; inactive means no such curve, though single readings can be large; an effect the other way counts as inactive or inconclusive.
# Molecular target: Alpha-galactosidase (Coffea arabica) (UniProt Q42656)
# Sequence (Q42656 whole entry, looked up): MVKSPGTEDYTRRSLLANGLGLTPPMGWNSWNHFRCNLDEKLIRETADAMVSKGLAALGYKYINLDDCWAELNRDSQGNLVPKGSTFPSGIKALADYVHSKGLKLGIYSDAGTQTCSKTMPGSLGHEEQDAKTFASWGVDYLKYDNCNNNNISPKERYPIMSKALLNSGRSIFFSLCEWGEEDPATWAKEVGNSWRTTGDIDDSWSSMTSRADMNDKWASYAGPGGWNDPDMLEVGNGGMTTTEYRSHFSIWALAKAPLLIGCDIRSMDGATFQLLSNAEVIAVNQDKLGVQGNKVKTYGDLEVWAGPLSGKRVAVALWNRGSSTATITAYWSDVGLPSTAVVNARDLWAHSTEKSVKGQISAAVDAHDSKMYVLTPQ
# Experiment: Counterscreen for Glucocerebrosidase Inhibitors: qHTS Assay for Coffee Bean alpha-Galactosidase at pH 4.5 (AID 957)
# Details: purified coffee bean alpha-galactosidase, fluorogenic substrate; series mostly up to 76.9 µM
# Summary of the method: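 Quantitative HTS of compounds (0.7 nM to 77 uM) against coffee bean alpha-galactosidase at pH 4.5, measuring 4-methylumbelliferone fluorescence released from 80 uM substrate.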
row,Structure (SMILES),outcome
1,COc1cc2nc(N3CC=[N+](C(=O)c4ccco4)CC3)nc(N)c2cc1OC,inactive
2,COc1ccccc1OC[C@H](O)CN1CCN(CC(=O)Nc2c(C)cccc2C)CC1,inactive
3,CC(=O)O[C@@H]1[C@H]([N+]2(C)CCCCC2)C[C@@H]2[C@@H]3CC[C@@H]4C[C@@H](OC(C)=O)[C@H]([N+]5(C)CCCCC5)C[C@@]4(C)[C@H]3CC[C@]21C,inactive
4,OC[C@@H]1O[C@@H](n2cnc3c(NC4CCCC4)ncnc32)[C@@H](O)[C@H]1O,inactive
5,C=CCc1ccccc1OC[C@H](O)CNC(C)C,inactive
6,C/C=C1\C(=O)C[C@@H]2[C@@H]3CCC4=CC(=O)CC[C@@]4(C)[C@H]3CC[C@@]12C,inactive
7,O=C(O)CCCC[C@H]1CCSS1,inactive
8,CC[C@H](C)C(=O)O[C@H]1CCC=C2C=C[C@H](C)[C@H](CC[C@@H]3C[C@H](O)CC(=O)O3)[C@H]21,inactive
9,CC(C)(C)c1cc(/C=C(\C#N)C(N)=S)cc(C(C)(C)C)c1O,inactive
10,O=C1[C@@H]2C=CC=CC2=NC(=S)N1CCN1CCC(=C(c2ccc(F)cc2)c2ccc(F)cc2)CC1,inactive
11,CN=C(NC#N)Nc1ccc(C2=NNC(=O)C[C@@H]2C)cc1,inactive
12,O=C(NC[C@H]1CCCCN1)c1cc(OCC(F)(F)F)ccc1OCC(F)(F)F,inactive
13,OC[C@@H]1O[C@H](O)[C@@H](Cl)[C@H](O)[C@@H]1O,inactive
14,CC1=C(\C=C/C(C)=C/C=C\C(C)=C\C(=O)O)C(C)(C)CCC1,inactive
15,CCN(CC)CC#CCOC(=O)[C@@](O)(c1ccccc1)C1CCCCC1,inactive
16,O=C(O)[C@H]1CCCN(CCC=C(c2ccccc2)c2ccccc2)C1,inactive
17,O[C@@](CCN1CCCCC1)(c1ccccc1)C1CCCCC1,inactive
18,C[C@@H](C[N+](C)(C)C)OC(N)=O,inactive
19,C[C@@H]1CNCCN1S(=O)(=O)c1cccc2cnccc12,inactive
20,CN[C@@H](CC(C)C)C(=O)N[C@@H]1C(=O)N[C@H](CC(N)=O)C(=O)N[C@H]2C(=O)N[C@H]3C(=O)N[C@H](C(=O)N[C@H](C(=O)O)c4cc(O)cc(O)c4-c4cc3ccc4O)[C@H](O)c3ccc(c(Cl)c3)Oc3cc2cc(c3O[C@@H]2O[C@@H](CO)[C@@H](O)[C@@H](O)[C@H]2O[C@H]2C[C@](C)(N)[C@H](O)[C@H](C)O2)Oc2ccc(cc2Cl)[C@@H]1O,inactive
21,CCCCCN(CCCCC)C(=O)[C@H](CCC(=O)O)NC(=O)c1ccc(Cl)c(Cl)c1,inactive
22,Nc1ncnc2c1ncn2[C@@H]1O[C@@H](CO)[C@H](O)[C@@H]1O,inactive
23,CC(C)(C)[C@@]1(O)CCN2C[C@@H]3c4ccccc4CCc4cccc(c43)[C@@H]2C1,inactive
24,Cn1c(=O)c2c(nc(/C=C\c3cccc(Cl)c3)n2C)n(C)c1=O,inactive

# Molecular target: Alpha-galactosidase (Coffea arabica) (UniProt Q42656)
# Experiment: Counterscreen for Glucocerebrosidase Inhibitors: qHTS Assay for Coffee Bean alpha-Galactosidase at pH 5.9 (AID 998)
# Details: coffee bean alpha-galactosidase enzyme assay; series mostly up to 76.9 µM
# Summary of the method: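 In 50 mM citric acid pH 5.9 with 0.005% Tween-20, coffee bean enzyme hydrolyses 80 uM 4-MU alpha-D-galactopyranoside over 20 min at RT. Activity is normalized to controls; AC50 comes from Hill-modelled concentration-response data.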
row,Structure (SMILES),outcome
1,C[C@@](N)(Cc1ccc(O)c(O)c1)C(=O)O,inactive
2,CC(C)[C@@H]1NC(=O)[C@H](CCCCN)NC(=O)[C@H](Cc2c[nH]c3ccccc23)NC(=O)[C@H](Cc2ccc(O)cc2)NC(=O)[C@H](C)N(C)C(=O)[C@H](Cc2ccccc2)NC1=O,inactive
3,COC(=O)C1=C(C)NC(C)=C(C(=O)OCCN(C)Cc2ccccc2)[C@@H]1c1cccc([N+](=O)[O-])c1,inactive
4,Cc1cccc(/C=C\c2ccccc2)n1,inactive
5,CN=C(NC#N)Nc1ccc(C2=NNC(=O)C[C@@H]2C)cc1,inactive
6,O[C@@](CCN1CCCCC1)(c1ccccc1)C1CCCCC1,inactive
